# Measurements taken from paper PMC4336329 (PLoS ONE, 2015).
# About 14,000 (4.5%) of roughly 310,000 compounds showed an effect of 50% or more. Effects have a minus sign here. This excerpt belongs to a sample that is enriched for strong results.
# Target: human ether-à-go-go-related gene (hERG) potassium channel (human, UniProt Q12809)
# Test: primary screen, population patch clamp on CHO cells stably expressing hERG; higher = less effect of the substance
# 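Further: peak tail current of the secondary pulse compared with the same well before compound.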
# human ether-à-go-go-related gene (hERG) potassium channel, sequence (Q12809 whole entry, looked up): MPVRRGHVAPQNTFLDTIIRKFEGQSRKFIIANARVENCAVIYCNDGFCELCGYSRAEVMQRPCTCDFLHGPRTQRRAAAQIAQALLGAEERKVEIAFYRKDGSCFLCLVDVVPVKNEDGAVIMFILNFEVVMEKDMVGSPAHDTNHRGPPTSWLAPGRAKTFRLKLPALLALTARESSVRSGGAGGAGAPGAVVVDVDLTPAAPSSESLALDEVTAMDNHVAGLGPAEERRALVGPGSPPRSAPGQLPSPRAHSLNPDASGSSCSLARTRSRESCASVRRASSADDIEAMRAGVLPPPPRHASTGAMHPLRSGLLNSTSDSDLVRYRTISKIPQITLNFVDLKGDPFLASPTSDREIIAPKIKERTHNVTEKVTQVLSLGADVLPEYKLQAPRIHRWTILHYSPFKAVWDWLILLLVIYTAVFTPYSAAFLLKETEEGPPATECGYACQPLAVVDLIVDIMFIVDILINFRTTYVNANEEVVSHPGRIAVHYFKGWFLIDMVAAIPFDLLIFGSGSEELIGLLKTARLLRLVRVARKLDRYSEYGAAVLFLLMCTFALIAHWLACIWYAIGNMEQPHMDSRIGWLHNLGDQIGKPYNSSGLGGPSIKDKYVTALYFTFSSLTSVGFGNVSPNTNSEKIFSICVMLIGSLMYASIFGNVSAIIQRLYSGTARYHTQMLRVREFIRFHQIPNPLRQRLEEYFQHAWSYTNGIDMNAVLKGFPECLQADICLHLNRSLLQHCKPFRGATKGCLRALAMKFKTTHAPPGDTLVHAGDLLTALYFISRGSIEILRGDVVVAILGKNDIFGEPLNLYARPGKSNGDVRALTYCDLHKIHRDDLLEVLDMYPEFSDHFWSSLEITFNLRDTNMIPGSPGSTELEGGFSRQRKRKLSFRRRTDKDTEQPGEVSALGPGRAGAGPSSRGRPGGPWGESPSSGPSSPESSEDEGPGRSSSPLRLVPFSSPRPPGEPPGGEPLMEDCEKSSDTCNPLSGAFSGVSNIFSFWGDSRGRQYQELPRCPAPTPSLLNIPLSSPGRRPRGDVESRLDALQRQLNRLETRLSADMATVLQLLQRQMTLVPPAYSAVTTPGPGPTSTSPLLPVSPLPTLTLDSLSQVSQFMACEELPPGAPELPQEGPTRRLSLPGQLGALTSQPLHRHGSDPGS
row,SMILES,"hERG current change (%, negative = inhibition) at 10uM"
1,CCOC(=O)C1C(=O)NC(SCC(=O)Nc2nccs2)=C(C#N)C1c1ccccc1OCC (centres unmarked),13.7%
2,Cl.ClC(CCN1CCN(Cc2ccccc2)CC1)c1ccccc1 (centres unmarked),-20.6%
3,O=C1CCCC(O)=C1C(C#Cc1ccccc1)C1=C(O)CCCC1=O,-17.9%
4,C/C(=N\NC(=O)CN(c1ccc(Oc2ccccc2)cc1)S(C)(=O)=O)C(C)(C)C,7.07%
5,Cc1cc(C(=O)OCC(=O)NC2CCCCC2)c(C)o1,9.12%
6,COc1cc(OC)c(OC)cc1CN1CCN(C(=O)COc2ccc3ccccc3c2)CC1.O=C(O)C(=O)O,-36.4%
7,Clc1ncc(CSc2ccccc2)s1,3.25%
8,C/C(=N\N1CCN(c2ccc(Cl)cc2)CC1)c1cccc([N+](=O)[O-])c1,-12.4%
9,O=C(Cn1c(N2CCN(C/C=C/c3ccccc3)CC2)nc2ccccc21)c1ccccc1,-51.2%
10,O=C(O)/C=C\C(=O)O.c1ccc(Sc2ccccc2CN2CCCC2)cc1,-50.7%
11,Cc1ccc(C(=O)N2CCCC(Nc3ccc(F)cc3)C2)cc1C (centres unmarked),0.463%
12,COc1ccc(NC(=O)C2CCN(C(=O)[C@@H]3Cc4ccccc4CN3)CC2)cc1,-38.2%
13,Cl.c1ccc(CN(CC2=NCCN2)c2ccccc2)cc1,-29.7%
14,CCn1c(SC)nnc1-c1sc2cc(Cl)ccc2c1Cl,-55.4%
15,COc1ccc(S(=O)(=O)NCC(=O)N(CC(=O)NCc2ccco2)Cc2ccccc2)cc1,-10.6%
16,CCOc1ccc2c(CC)cc(=O)oc2c1OCC,-18.9%
17,Cc1oc2ncnc(N)c2c1C,8.52%
18,COc1ccc(-c2nc3ccccc3o2)cc1NC(=O)c1ccc(Br)o1,4.92%
19,COCCNC(=O)Cn1nc(-c2ccc(Cl)cc2)c2ccccc2c1=O,8.83%
20,COCCn1c(Cc2ccccc2)nnc1SCC(=O)N(C)C,14.3%
21,COc1ccc(S(=O)(=O)N(Cc2cccnc2)Cc2cc3ccccc3[nH]c2=O)cc1,-18.6%
22,Cl.OCCN1CCN(CC(O)COc2ccc(Cl)cc2)CC1 (centres unmarked),-20.6%
23,O=C(CSc1cccc2cccc(Cl)c12)OCC(=O)N1CCN(C(=O)c2ccco2)CC1,-69.2%

row,SMILES,"hERG current change (%, negative = inhibition) at 10uM"
1,S=c1[nH]c2ccccc2o1,18%
2,CCCCC[C@H]1CN(Cc2ccccc2)C(=O)[C@@H]1CC(=O)NCc1ccc(OC)cc1,-56.4%
3,COC(=O)c1c(C(=O)OC)c(-c2ccc(Br)cc2)n2c1CS(=O)C2 (centres unmarked),-1.16%
4,Nc1c(-c2ccccc2)cnn1-c1cccc(C(F)(F)F)c1,1.64%
5,CCN(Cc1ccc(NC(C)=O)cc1)CC1CCCN(CCc2cccc(F)c2)C1 (centres unmarked),-24.4%
6,COc1ccc(N(Cc2ccccc2)N=O)cc1,-23.3%
7,CC(=O)Nc1nnc(COc2ccc(Cl)cc2)s1,30.7%
8,O=C(NC1CCCc2c1cnn2-c1cc(F)cc(F)c1)c1cc[n+]([O-])cc1 (centres unmarked),-37.1%
9,Cc1cccc(CCNC(=O)C2CCCN(c3cnccn3)C2)c1 (centres unmarked),-11.5%
10,O=C1[C@H]2[C@@H](c3ccc(Cl)cc3)N3C(=O)N(c4cccc(Cl)c4)C(=O)[C@@]3(Cc3ccccc3)[C@H]2C(=O)N1C1CCCCC1,-2.02%
11,CN1CCN(c2ccc(NC(=O)c3ccc(C(F)(F)F)cc3)cn2)CC1,-73.2%
12,c1csc(CNc2ncnc3ccc(-c4ccoc4)cc23)c1,-13.4%
13,O=C(CCNS(=O)(=O)c1cccc2nonc12)N1CCN(c2cccc(Cl)c2)CC1,-50.6%
14,CCc1ccc2oc(-c3ccc(OC)cc3)cc(=[NH+]c3cccc(C(=O)O)c3)c2c1.F[B-](F)(F)F,5%
15,O=C(c1cccc(C(=O)N2CCN(Cc3ccccc3)CC2)c1)N1CCN(Cc2ccccc2)CC1,-17.2%
16,O=C(Nc1nccs1)c1ccc(F)c(S(=O)(=O)N2CCOCC2)c1,-18.8%
17,CCCCOc1ccc(NC(=O)CN2CCN(CC)CC2)cc1.Cl,-15.9%
18,O=C1NC(=O)/C(=C\c2ccc(Br)o2)S1,21%
19,O=C(c1ccc([N+](=O)[O-])cc1)N1CCSC1c1ccc(Cl)cc1 (centres unmarked),-76.9%
20,Cc1cnc(NC(=O)CN2CCN(c3ccccc3F)CC2)s1.Cl,12.2%
21,CCOc1ccccc1CN1C(=O)NC2(CCCCCC2)C1=O,9.32%
22,O=C(NCc1cccc(Cl)c1)C1=CC=CN2CCS(=O)(=O)N=C12,-5.54%
23,CCOC(=O)/C=C/c1ccc2c(c1)S(=O)(=O)N(Cc1ccc(OC)cc1)[C@H]2CC(=O)OCC,-18.2%

row,SMILES,"hERG current change (%, negative = inhibition) at 10uM"
1,O=C1CC(c2ccco2)Cc2nc(N3CCc4ccccc4C3)ncc21 (centres unmarked),-20.7%
2,O=C(Cc1cccc2ccccc12)NC(NC(=S)Nc1ccccc1Cl)C(Cl)(Cl)Cl (centres unmarked),11.7%
3,COc1ccc2[nH]c3c(=O)n(Cc4ccncc4)cnc3c2c1,-11%
4,COC(=O)CN(c1ccccc1)S(=O)(=O)c1ccccc1,4.04%
5,CC(C)C[C@H](CO)Nc1nc(N(C)c2cccc(Cl)c2)c2ncn(C(C)C)c2n1,-7.87%
6,COc1cc2c(cc1OC)-c1cc(Nc3ccc(C)cc3)nc(=O)n1CC2,-8.97%
7,CCn1c(CNC(=O)c2ccccc2Br)nnc1SCC(=O)Nc1nncs1,3.2%
8,CCCCc1ccc(NC(=O)N2CCN(c3cc(C)nc4ccccc34)CC2)c(C)c1,-61.6%
9,O=C(Oc1ccc2ccccc2c1)C1CCC1,17%
10,COc1ccccc1CNC(=O)C(NC(=O)Nc1ccccc1)C(C)C (centres unmarked),13%
11,O=C(NCc1ccco1)c1ccccc1,8.8%
12,Cc1ccc(C(=O)N/C(=C\c2cccs2)C(=O)NCC2CCCO2)cc1C (centres unmarked),6.35%
13,COc1ccc(C(c2nnnn2C(C)(C)C)N2CCN(C(=O)c3ccco3)CC2)cc1 (centres unmarked),-37.4%
14,O=C(O)c1c2c(nc3ccccc13)CCCCC2,15.8%
15,O=C(c1ccccc1)c1cc([N+](=O)[O-])ccc1N1CCOCC1,-30.7%
16,O=C(OCC(=O)N1CCN(C(=O)c2ccco2)CC1)c1ccccc1,10.4%
17,Cc1ccccc1C(=O)NC1CC2CCCC(C1)N2Cc1ccc(Cl)cc1 (centres unmarked),-71%
18,CCN1CCN(CC(=O)Nc2ccc(OC(F)(F)F)cc2)CC1.Cl,-69.1%
19,CCOCc1[nH]c(=S)[nH]c(=O)c1Cc1ccc(OCC(C)C)cc1,14%
20,O=[N+]([O-])c1ccc2[nH]cc(S(=O)(=O)N3CCN(c4cccc(Cl)c4)CC3)c2c1,16.3%
21,CCOc1cc(/C=C2\NC(=S)N(C)C2=O)ccc1OCc1ccc(C(=O)O)cc1,14.6%
22,O=C(NC1CCN(Cc2ccc(Cl)cc2)CC1)c1cn(-c2ccccc2)nc1-c1cccnc1,-75.1%
23,O=CN1CC(=O)N(c2ccccc2)c2c([nH]c3ccccc23)C1,-23.2%

row,SMILES,"hERG current change (%, negative = inhibition) at 10uM"
1,O=C(N/C(=C\c1cccnc1)c1nc2ccccc2[nH]1)c1cccc(Br)c1,-54.9%
2,Cc1ccc(N(C(=O)CCC(=O)Nc2ccccn2)C(C(=O)NC(C)C)c2ccc(F)cc2)cc1 (centres unmarked),21.4%
3,O=C(Nc1ccc2c(c1)CCC2)c1cccs1,24.7%
4,COc1cccc(Nc2ncnc3sc(C)cc23)c1.Cl,-8.64%
5,Cc1cccc(NC(=O)CSc2nnc(Cn3cnc4ccccc43)o2)c1,-9.07%
6,O=C(CSc1nnc(C2COc3ccccc3O2)o1)N1CCN(c2ccccc2)CC1 (centres unmarked),8.03%
7,Cn1nc(-c2ccccc2)c(-c2nc(-c3ccc(Cl)cc3)no2)c1Cl,6.65%
8,CCn1c(Cc2ccccc2)nnc1SCC(=O)c1cccc([N+](=O)[O-])c1,-24%
9,O=C(Nc1cccc(N=Cc2cc(Br)cc(Br)c2O)c1)c1ccco1,3.77%
10,CCCCC1CCCOC(C(=O)NCCNCCO)(C(F)(F)F)C1 (centres unmarked),6.03%
11,CN(CC(=O)Nc1ccc(F)c(F)c1F)C(=O)C1CCCC1,1.05%
12,Cc1c(/C=N/NC(=O)c2ccc(Br)o2)cnn1C,21%
13,Cc1ccc(C(CNC(=O)Nc2ccc(Cl)cc2)N2CCN(C)CC2)cc1 (centres unmarked),-76.8%
14,Cc1cnc(NC(=O)C2(c3ccccc3)CC2)s1,7.07%
15,CC(=O)Oc1ccc(/C(C)=N/N2CCN(Cc3ccc(C)cc3)CC2)cc1,-73.2%
16,Cc1cc(=O)[nH]c(SCC(=O)NCCC2=CCCCC2)n1,28.2%
17,CC(C)Cn1c(N2CCN(C(=O)c3cccs3)CC2)nc2ccccc21,-73.6%
18,CCOC(=O)c1[nH]c2ccc(OC)cc2c1NC(=O)c1ccccc1C(=O)O,14.2%
19,Cc1ccc(OC(=O)c2ccc(S(=O)(=O)N(C)C)cc2)c(-n2nc3ccccc3n2)c1,3.83%
20,O=C(O)C(=O)O.O=[N+]([O-])c1ccc(CNC2CCCc3ccccc32)cc1 (centres unmarked),-51.7%
